Experimental findings from PubChem BioAssay AID2315 (National Center for Advancing Translational Sciences (NCATS), 2010) are described below.

SMILES strings stand for the structures. About 27,000 (9.3%) of roughly 290,000 compounds were called active. The list comes from a sample in which actives are over-represented; it also holds similar structures and randomly drawn compounds. Values without a mark were called inactive. Cut-off read from the data, not from the text of the source: active = inhibition mostly above about 28% (no sharp cut-off); inactive = mostly below about 43%.

The assay in a line: A qHTS for Small Molecule Inhibitors of Shiga Toxin. Note: 0% is about no effect. The following applies: Vero cells, Shiga toxin protein synthesis inhibition reporter; at 38.7 µM, active compounds read high.
One may read the inhibition as the relative decrease from the control value, in per cent. For `COc1cc(/C=N/N2CCN(c3ccccc3)CC2)ccc1OC(C)=O`, the inhibition is 23.8%. Regarding `O=C(c1cccc(Br)c1)N1CCN(C2=NS(=O)(=O)c3ccccc32)CC1`, the inhibition was -5.51%. For `Cc1ccc(NC(=O)c2sccc2C)cc1[N+](=O)[O-]` the value was 87.3% (active); for `Cc1cccc(CN2CCC(n3nccc3NC(=O)c3ccccc3C)CC2)n1`, -8.84%. Then `COc1cccc(C(=O)Nc2ccc(N3CCN(C(=O)c4ccco4)CC3)cc2)c1`, with 2.21%; and `CSc1ncccc1C(=O)NC1CCCCCC1`, with 27.5%; and `CCc1c(C)sc(NC(=O)c2cccs2)c1C(N)=O`, with 107% (active).

As to `NC(=O)N1CCc2ccccc21`, the inhibition is -9.66%.

With `O=C(Nc1cccnc1)c1ccc(Cl)c([N+](=O)[O-])c1`, the inhibition is 52.4%.

Turning to `Cc1cc(N/N=C/c2ccccc2F)c2ccccc2n1`, the inhibition is 26.9%. On to `COc1ccc(CN2CCc3nc(Nc4ccccc4)ncc3C2)c(OC)c1OC`, for which the inhibition was 3.91%.

As to `CC(=O)N1c2ccc(S(=O)(=O)N3CCCC(C(=O)Nc4cccc(F)c4)C3)cc2CC1C` (stereo not drawn), the inhibition was -2.88%. As for `COc1ccc(C)cc1NC(=O)CSc1nc(SC)ns1`, the inhibition is -10.7%.

As for `O=C(Nc1cccc(NC(=O)c2ccc(Br)cc2)c1)c1ccccc1`, the inhibition was -7.53%. For `O=C(CCCCCNC(=O)c1ccccc1)N/N=C/c1ccccc1` the value was 11%; for `Cc1ccc(NC(=S)Nc2ncccc2C)c(C)c1`, 54.2% (active).

In the case of `CCN(CC)CCN1C(=O)C(=O)/C(=C(/O)c2ccc(OC)c(OC)c2)C1c1ccccn1` (stereo not drawn), the inhibition was 59.8%. For `COc1cccc(-n2c(SCC(=O)c3c[nH]c4ccccc34)nc3ccccc3c2=O)c1` the value was -9.99%; for `Nc1nc(SCC(=O)Nc2ccc(Cl)cc2C(F)(F)F)n[nH]1`, -27.1%; for `CCCn1c(=N)n(CC(=O)c2ccc(Cl)c(Cl)c2)c2ccccc21`, -3.46%. For `CCOc1ccc2nc(N(CCN(C)C)C(=O)c3ccc4ccccc4c3)sc2c1` the value was 25.9%; for `COc1ccc(N2CCN(S(=O)(=O)c3cc(Br)cnc3N)CC2)cc1`, -7.11%. Then `Cc1ccc(NC(=O)CN2CCC(C(N)=O)CC2)cc1[N+](=O)[O-]`, with 26%.

In the case of `Cc1ccccc1OCC(=O)Nc1nnc(S(=O)(=O)N2CCCC2)s1`, the inhibition is -10.5%.

Take `Cc1cnc(C(=O)Oc2cccc(Cl)c2Cl)cn1`: the inhibition is -6.08%. For `CN(C)c1nc(Nc2ccc(Cl)c(Cl)c2)nc(N(C)C)n1` the value was -11.2%; for `CC1CN/C(=C\C(=O)c2ccc(Br)cc2)C(=O)N1` (stereo not drawn), 67.3% (active). Then `CN(Cc1ccccc1)C(=O)c1ccc(COc2ccccc2)cc1`, with 12.4%. For `CC(=O)c1cc(CN2CCC(C(=O)Nc3cccc(-c4cscn4)c3)CC2)cs1` the value was 12.4%. Regarding `CCNC(=S)NNC(=O)Cc1ccccc1`, the inhibition was -8.55%. For the molecule `Nc1cccc(CCc2nc3ccccc3[nH]2)c1`, the inhibition is 91.8% (active). For `Brc1ccccc1C1Nc2cccc3cccc(c23)N1` the value was -2.7%.

In the case of `OCCN1CCN(c2nnc(-c3ccccc3)c3ccccc23)CC1`, the inhibition was -4.9%. For `CS(=O)(=O)Nc1cccc(-c2cn3ccccc3n2)c1` the value was 87%; for `CC(C)C(c1nnnn1C1CCCCC1)N1CCN(C(=O)c2ccco2)CC1` (stereo not drawn), -10.3%; for `CC(C)(C)c1ccc(C(=O)CSc2ncn[nH]2)cc1`, 63.4% (active). Then `COc1ccccc1N1CCN(C(=O)c2cn(-c3ccccc3)nc2-c2cccnc2)CC1`, with 39.2% (active); and `C/C(=N\NC(=O)c1cccnc1)c1ccc(-c2ccccc2)cc1`, with 20.1%; and `Oc1ccc(Cl)cc1C1C=C(c2ccc3c(c2)OCO3)NC(c2c(F)cccc2Cl)N1` (stereo not drawn), with 68.7% (active). Consider `O=C1C(=O)N(CCCN2CCOCC2)C(c2ccc([N+](=O)[O-])cc2)/C1=C(\O)c1ccc2c(c1)OCCO2` (stereo not drawn), for which the inhibition is 22.5%. For `CCc1[nH]nc(C(=O)N2CCCC(CO)(Cc3ccc(F)cc3F)C2)c1C` (stereo not drawn) the value was -13.8%; for `CC(C)(C)c1ccc(OC2=CS(=O)(=O)c3ccccc32)cc1`, 135% (active). Then `CCN(CC)S(=O)(=O)c1ccc(NC(=O)CN(c2cccc(F)c2)S(C)(=O)=O)cc1`, with -12.2%; and `Cc1cccc(C)c1NC(=S)N1CCCCCC1`, with -6.49%.

`Cc1ccc(-c2nc(C)sc2CC(=O)O)cc1`: the inhibition was -13.7%.

Turning to `Cc1nn(Cc2ccc(Cl)c(Cl)c2)c(C)c1NC(=O)c1cc(C2CC2)on1`, the inhibition was 12.5%.

`O=C(CSc1ccc(-c2ccccc2)nn1)NCC1CCCO1` (stereo not drawn): the inhibition is 20.8%. For the molecule `O=C(Nc1ccccc1-c1ccccc1)c1ccccc1[N+](=O)[O-]`, the inhibition was 2.33%. Then `O=C(CCn1nnnc1CN1CCOCC1)N1CCC(c2ccccc2Cl)C1` (stereo not drawn), with 11%. For `O=C(Nc1ccc(Br)cc1F)C1CC(=O)N(C2CCCCC2)C1` (stereo not drawn) the value was 0.452%; for `Nc1nonc1-n1nnc(C(=O)N/N=C/c2c[nH]c3ccccc23)c1-c1ccccc1`, -17%. For `O=C(Nc1ccc2c(c1)OCCO2)c1ccncc1` the value was 117% (active); for `O=C(CSc1ccccc1)Nc1nnc(/C=C/c2ccccc2)s1`, -38.9%; for `Cc1cc(C)cc(N(CCC#N)C(=O)CN2C(=O)NC3(CCCC3)C2=O)c1`, 23%. Regarding `CN(C)/C=C(/C(=O)c1ccc(Cl)cc1)S(=O)(=O)c1ccccc1`, the inhibition is 64.1% (active).

With `Cc1cccc(-c2nnc(SCC(=O)O)n2Cc2ccccc2)c1`, the inhibition is -7.35%. For `CCc1ccnc(NC(=O)Nc2ccc(OCc3ccccc3)cc2)c1` the value was 17.6%; for `Cc1ccc(-n2c(Cc3cccs3)nnc2SCC(=O)OC(C)C)cc1`, 8.05%; for `Cc1ccc(/C=C2\SC(=S)N(CCC(=O)Nc3ccc(O)cc3)C2=O)cc1`, 0.715%. Then `Cc1cccc(NC(=O)c2ccc3ccccc3n2)n1`, with 80.6% (active); and `O=C1C2C3C=CC(C4CC34)C2C(=O)N1/N=C/c1ccc(-c2ccccc2[N+](=O)[O-])o1` (stereo not drawn), with 61.9%; and `CCC1CCCCN1C(=O)CSc1nc2c(c(=O)n1C)SC(C)C2` (stereo not drawn), with -5.97%. For `N/C(=N\OC(=O)c1cc(-c2ccccc2)nc2ccccc12)c1ccncc1` the value was 15.3%; for `C/C(=N\N1CCN(Cc2ccc(C)cc2)CC1)c1ccco1`, 31.8% (active).

For the molecule `Cc1cccc(-c2c(NC(=O)c3ccco3)oc3ccc(Cl)cc3c2=O)c1`, the inhibition is 20.5%. For `O=C(Nc1ccccc1C(=O)NCC1CCCO1)c1ccccc1F` (stereo not drawn) the value was 17.2%; for `COCCNC(=O)COc1ccccc1C`, -1.68%. Then `COc1ccc(C2=NN(C(C)=O)C(c3ccccc3)C2)cc1` (stereo not drawn), with 26.2% (active).
